In the library only some 6.2% were active in any assay of this set; here they are far more common.
RORgamma inh: qHTS for inhibitors of ROR gamma transcriptional activity; Nuclear receptor ROR-gamma (Mus musculus), P51450; Drosophila S2 Gal4-RORgamma UAS-luciferase reporter, 20 h; Potency, µM (highest dose often 53.6 µM), usual class: inhibitors; actives 5.4% (n = 310,000); further: nearly all actives have a fitted effect of over 60% in size
Target sequence (P51450 whole entry, looked up, the tested form may be a part): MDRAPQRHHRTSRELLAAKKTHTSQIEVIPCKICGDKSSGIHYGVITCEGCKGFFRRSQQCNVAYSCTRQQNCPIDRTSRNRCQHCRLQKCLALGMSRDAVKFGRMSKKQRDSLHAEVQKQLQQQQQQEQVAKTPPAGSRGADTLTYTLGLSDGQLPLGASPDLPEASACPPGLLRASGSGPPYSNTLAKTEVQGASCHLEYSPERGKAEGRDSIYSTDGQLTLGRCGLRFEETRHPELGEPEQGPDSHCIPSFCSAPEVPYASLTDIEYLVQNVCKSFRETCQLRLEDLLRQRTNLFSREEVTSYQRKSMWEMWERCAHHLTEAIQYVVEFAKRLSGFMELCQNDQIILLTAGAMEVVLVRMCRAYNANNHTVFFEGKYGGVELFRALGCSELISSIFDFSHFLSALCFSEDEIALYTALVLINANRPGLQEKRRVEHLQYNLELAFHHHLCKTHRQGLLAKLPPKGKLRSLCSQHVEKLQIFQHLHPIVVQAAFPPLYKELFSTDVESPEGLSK
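Luminescence from a UAS-regulated Photinus luciferase reporter in stably transfected Drosophila Schneider cells is measured; decreased signal marks ROR gamma inhibition. Fusion expression is induced by 700 uM copper sulfate for 20 hr.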
Luc counter: Counterscreen for Luciferase (Kinase-Glo TM) Inhibition; Kinase-Glo luciferase, ATP luminescence, 8 min; actives 0.28% (n = 200,000); Potency, µM (highest dose often 38.3 µM), usual class: inhibitors; AID 1379, 2008; further: nearly all actives have a fitted effect of over 60% in size
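Substrate mix (final 50 mM imidazole pH 7.2, 50 mM KCl, 7 mM MgCl2, 10 uM ATP, 0.01% Tween 20, 0.05% BSA) plus pin-tool compound, then Kinase-Glo detection mix; 8 min ambient, luminescence read.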
Gal4-VP16 FLuc: VP16 counterscreen qHTS for inhibitors of ROR gamma transcriptional activity; actives 3.5% (n = 310,000); AID 2546, 2010; Drosophila S2 Gal4-VP16 UAS-luciferase, luminescence, 20 h; Potency, µM (highest dose often 53.6 µM), hits mostly inhibitors;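 further: Gal4-VP16 expression switched on by copper sulfate through the metallothionein promoter; nearly all actives have a fitted effect of over 50% in size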
Of the large screens only hits and unclear results are named; the others gave an inactive call. The call rests on the fitted dose curve; in most records, active means well fitted curve in the direction sought with a large enough effect; inconclusive means small, poorly fitted or top-dose-only effect, or another doubt; inactive means no such curve, though single readings can be large; an effect the other way counts as inactive or inconclusive.

CC12CCC(C(=O)N(CSC(=S)N/N=C\c3ccccc3O)C1=O)C2(C)C (stereo not given)	RORgamma inh inconclusive, Gal4-VP16 FLuc inconclusive
CCn1c(-c2cccn(Cc3ccc(Cl)cc3Cl)c2=O)n[nH]c1=S	RORgamma inh 10µM
COCCCNC(=O)c1c(NC(=O)C2COc3ccccc3O2)sc2c1CCCC2 (stereo not given)	none
O=c1c2cc(N3CCOCC3)ccc2[nH]c(=S)n1CCCN1CCCCCC1	none
Clc1ccc(C(c2nnnn2C2CCCCC2)N(Cc2cccnc2)Cc2ccco2)cc1 (stereo not given)	none
CC(NCC(O)COCCC12CC3CC(CC(C3)C1)C2)c1ccccc1 (stereo not given)	RORgamma inh 12.6µM, Gal4-VP16 FLuc inconclusive
CC1CC1C(=O)Nc1nc(-c2ccccn2)cs1 (stereo not given)	RORgamma inh 11µM, Gal4-VP16 FLuc inconclusive
CN(C)/N=C/c1ccc(/C=N/NC(N)=S)o1	RORgamma inh 14.1µM, Gal4-VP16 FLuc inconclusive
COc1cccc(C(=O)Nc2cccc3ccccc23)c1	none (no result: Luc counter)
CCCSc1nc(=S)n(Cc2ccccc2)c(C)c1C(C)=O	RORgamma inh 14.1µM, Gal4-VP16 FLuc inconclusive
Cn1c(Sc2ccc(-c3cccnc3)n2C)ccc1-c1cccnc1	none (no result: RORgamma inh, Gal4-VP16 FLuc)
Nc1c(C(=O)Nc2cccc(C(=O)O)c2)sc2nc3c(cc12)CCCC3	RORgamma inh 2.8µM, Gal4-VP16 FLuc 3.2µM (no result: Luc counter)
Cc1cc(N/N=C/c2ccncc2)c([N+](=O)[O-])cc1[N+](=O)[O-]	none (no result: Luc counter)
Cc1cc(/C=N/NC(=O)c2cccc([N+](=O)[O-])c2)c(C)n1-c1ccc(Cl)cc1Cl	RORgamma inh 1.78µM, Gal4-VP16 FLuc 6.31µM
Cc1ccc(C(=O)N/N=C\c2ccc(Br)o2)o1	none
O=C(Nc1ccc2ccccc2c1)c1cc(F)c(F)cc1Cl	RORgamma inh inconclusive (no result: Luc counter)
CCNC(=S)N/N=C/c1ccco1	RORgamma inh 2.24µM, Gal4-VP16 FLuc 3.16µM
CO[C@@H]1COC(=O)CC=C[C@@H](C)[C@@H]2C=C[C@H](O)[C@@H](COC(=O)C/C=C\[C@H]1C)O2	none (no result: Luc counter)
COc1ccc([C@H]2OCC3C2CO[C@@H]3c2ccc(OC)c(OC)c2)cc1OC (stereo not given in full)	none (no result: Luc counter)
Clc1ccccc1-c1nc2ccccc2c2nc3ccccc3n12	Gal4-VP16 FLuc 20µM
CCCCCCCCCCCCC(C(=O)O)C(C)C(=O)O (stereo not given)	none
CN(c1ccccc1)S(=O)(=O)c1ccc(NC(=O)C2CC2)cc1	none (no result: Luc counter)
C=CCNC(=S)N/N=C(\C)c1cccc(OC)c1	RORgamma inh 0.794µM, Gal4-VP16 FLuc 0.891µM
CC(C)NC(=S)N/N=C1\CCCCC1C1CCCCC1 (stereo not given)	RORgamma inh 1µM, Gal4-VP16 FLuc 3.5µM
CN(Cc1ccco1)c1ncncc1-c1ccccc1Cl	none (no result: Luc counter)
COc1ccc(-c2csc(NC(=O)c3cc(C)oc3C)n2)cc1OC	none (no result: Luc counter)
Cc1ccc2c(c1)N/C(=C(\C=C(/Cl)[N+](=O)[O-])[N+](=O)[O-])N2	RORgamma inh inconclusive
CCCCC/C(C=O)=C/c1ccccc1	none (no result: Luc counter)
CC(C)(C)C(=O)NN=C1CCC(c2ccccc2)CC1 (stereo not given)	RORgamma inh inconclusive (no result: Luc counter)
C/C(=N\Nc1nc2ccccc2nc1C)c1ccccc1O	RORgamma inh 0.22µM, Gal4-VP16 FLuc 2µM (no result: Luc counter)
CCOc1ccccc1N=Cc1c(O)n(C)c(=O)n(C)c1=O	none (no result: Luc counter)
COC(=O)N1C2CC3(C)C=C(C)OC1(C)C3c1ccccc12 (stereo not given)	none (no result: RORgamma inh, Gal4-VP16 FLuc)
CCOc1ccc(C(=O)NC(=S)Nc2cccc(NC(=O)c3ccco3)c2)cc1[N+](=O)[O-]	RORgamma inh 6.3µM, Gal4-VP16 FLuc 7.1µM
Cc1ccc(C)c(NNC(N)=S)c1	RORgamma inh inconclusive, Gal4-VP16 FLuc 17.8µM
O=C(COc1ccccc1)Nc1nnc(-c2ccccc2)o1	RORgamma inh 10µM, Gal4-VP16 FLuc 10µM
O=C(NC(=O)N1CCN(c2cccc(Cl)c2)CC1)c1ccc(Cl)cc1	RORgamma inh 16µM, Gal4-VP16 FLuc inconclusive (no result: Luc counter)
Cc1cc(CC(C)C)n(-c2nc3ccccc3c(=O)n2OCC(=O)N(C)C)n1	RORgamma inh 2.2µM, Gal4-VP16 FLuc 6.3µM (no result: Luc counter)
CC(Nc1cccc(F)c1)C(=O)Nc1ccc(S(N)(=O)=O)cc1 (stereo not given)	none
CC(=O)C(=O)O	none (no result: Luc counter)
COc1ccccc1NC(=O)CSc1nc2ccccc2nc1N1CC(C)OC(C)C1 (stereo not given)	none (no result: Luc counter)
O=C(Nc1ccc(S(=O)(=O)N2CCCCC2)cc1)c1ccncc1	none (no result: Luc counter)
COc1ccccc1CNC(=O)[C@H](C)NC(=O)C1CCN(C(=O)[C@@H]2CCCN2C(=O)OC(C)(C)C)CC1	none (no result: Luc counter)
O=S(=O)(c1ccc2ccccc2c1)N(CC(O)CN1CCOCC1)c1ccccc1 (stereo not given)	none
CN(C)CCCOC(=O)c1sc2ccccc2c1Cl	none

High-throughput results deposited in PubChem BioAssay by National Center for Advancing Translational Sciences (NCATS).
